In PubChem BioAssay:

Experiment: small-molecule binders of probe aNOTCH2, primary screen, biochemical, small-molecule microarray, 635/667 nm fluorescence (AID 1121);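 note: score merges feature fluorescence read at 667 nm with its signal to noise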
Settings: higher = more signal

Row | SMILES | composite z-score
1 | CCOC(=O)C1=CC[C@@H](c2ccccc2)N(S(=O)(=O)c2ccc(C)cc2)[C@@H]1C#N | -0.026
2 | C=CCN1C(=O)[C@]2(O[C@H](CCO)[C@@H]([Si](C)(C)c3ccc(OC)cc3)[C@@H]2C)c2cc(N3C(=O)c4ccccc4Oc4ccccc43)ccc21 | -0.125
3 | C=CCOC(=O)[C@H]1[C@@H]2C(=O)O[C@@H](c3ccccc3)[C@@H](c3ccccc3)N2[C@@H](c2ccc(OCCOC(=O)[C@H]3C[C@H]4C(=O)NCC(=O)N4[C@H]3c3ccc(O)cc3)cc2)[C@]12C(=O)Nc1ccccc12 | -0.0631
4 | C=CCOC(=O)[C@H]1[C@@H]2C(=O)O[C@@H](c3ccccc3)[C@@H](c3ccccc3)N2[C@@H](c2ccc(OCCOC(=O)[C@@H]3C[C@@H]4C(=O)N[C@@H](Cc5ccccc5)C(=O)N4[C@@H]3c3ccc(O)cc3)cc2)[C@]12C(=O)Nc1ccc(I)cc12 | -0.092
5 | CC(C)[Si](C#Cc1ccccc1)(O[C@H](c1ccccc1)c1cn(Cc2ccccc2)nn1)C(C)C | -0.189
6 | O=C(NCCN1CCOCC1)[C@@H]1c2ccccc2C(=O)N(CC23CC4CC(CC(C4)C2)C3)[C@H]1c1ccc(CO)cc1 | 0.0129
7 | O=C1O[C@@H](c2ccccc2)[C@@H](c2ccccc2)N2[C@@H](c3ccccc3OCCO)[C@]3(C(=O)Nc4ccc(C#CC5(O)CCCCCC5)cc43)[C@@H](C(=O)N3CCCCCCC3)[C@H]12 | 1.21
8 | CCOC(=O)C[C@H]1[C@H](OC(=O)c2ccc(-c3ccccc3)cc2)[C@@H](NC(=O)C2CCCCC2)c2cc(OCCCO)ccc2N1C(=O)Cc1ccc(OC)cc1 | -0.182
9 | C=CCC(OC(C)=O)[C@@H]1[C@@H](N(Cc2cccc3ccccc23)C(=O)c2ccc(C)cc2)c2cc(OCCCO)ccc2N1C(=O)Cc1ccc2ccccc2c1 (stereo partly drawn) | -0.149
10 | COC(=O)C1(CC(C)C)C=C2C(=C(C)C(=O)C2C)CN1 (stereo not drawn) | 0.175
11 | COC(=O)[C@@]1(Cc2ccc(F)cc2)[C@H]2c3cc(C(=O)N4CCCC4)n(C[C@H](O)CO)c3C[C@H]2CN1C(=O)c1ccccc1 | 0.678
12 | COC(=O)C(CC#Cc1ccc2c(c1)[C@]1(C(=O)N2)[C@H](C(=O)NC[C@H](O)c2ccccc2)[C@H]2C(=O)O[C@H](c3ccccc3)[C@H](c3ccccc3)N2[C@@H]1c1ccc(O)cc1)C(=O)OC | -0.126
13 | CC(C)c1ccc(NN2C(C(O)C3CCCCC3)C=CC3C(=O)N(c4ccccc4)C(=O)C32)cc1 (stereo not drawn) | 0.0836
14 | CN(C)C(=O)[C@]1(CCS(=O)(=O)c2ccccc2)N=C(c2ccc(OCCCO)cc2)O[C@@H]1c1ccccc1CN=[N+]=[N-] | 0.139
15 | COc1ccc(C(=O)Nc2cccc(CN3C(=O)[C@]4(O[C@H](CC(=O)N(CCO)Cc5ccccc5)[C@@H]([Si](C)(C)c5ccc(OC)cc5)[C@@H]4C)c4ccccc43)c2)cc1 | -0.046
16 | C=CCNC(=O)[C@@H]1[C@H]2C(=O)O[C@H](c3ccccc3)[C@H](c3ccccc3)N2[C@H](c2ccc(O)cc2)[C@@]12C(=O)N(C(=O)OCCOC)c1ccc(C#CCC(C(=O)OC)C(=O)OC)cc12 | -0.084
17 | C=CCNC(=O)[C@H]1[C@@H]2C(=O)O[C@@H](c3ccccc3)[C@@H](c3ccccc3)N2[C@@H](c2ccc(OCCO)cc2)[C@]12C(=O)N(C(=O)OCCOC)c1ccc(C#CCNC(N)=O)cc12 | -0.0132
18 | COC(=O)[C@@]1(Cc2ccc(OC)cc2)[C@@H]2[C@@H](CC(=O)[C@H]2CC(=O)C(=O)N(C)C)CN1C(=O)c1ccccc1 | 0.732
19 | CC(C)N1C(=O)[C@@]2(Cc3ccccc31)c1ccccc1C(=O)N(Cc1ccccc1C(F)(F)F)[C@H]2c1ccc(CO)cc1 | 0.0015
20 | COc1ccc(C#Cc2ccc3c(c2)[C@]2(C(=O)N3)[C@H](c3ccccc3OCCO)N3[C@H](c4ccccc4)[C@H](c4ccccc4)OC(=O)[C@H]3[C@@H]2C(=O)NC[C@H](O)c2ccccc2)cc1 | -0.0942
21 | O=C1O[C@H](c2ccccc2)[C@H](c2ccccc2)N2[C@H]1[C@@H](C(=O)O)[C@]1(C(=O)Nc3ccccc31)[C@H]2c1ccc(OCCO)cc1 | 0.024
22 | Cc1ccc(S[C@]2(C(=O)NCCN3CCOCC3)CC(=O)N(C(C)C)[C@@H]2c2ccc(CO)cc2I)cc1 | -0.0391
23 | COc1ccc([Si](C)(C)[C@H]2[C@H](CC(=O)N(CCO)Cc3ccccc3)O[C@@]3(C(=O)N(c4ccccc4)c4ccccc43)[C@@H]2C)cc1 | -0.117
